The record followed here is ChEMBL document CHEMBL1157539, “Thousands of chemical starting points for antimalarial lead identification” (Nature, 2010).

Type in all cases: functional
The subject of assay [1] is Plasmodium falciparum. As to the kind of experiment: GSK_TCMDC: Inhibition of Plasmodium falciparum 3D7 in whole red blood cells, using parasite LDH activity as an index of growth. Test compounds present at 2uM.
Assay [2] has as its system Plasmodium falciparum. Description: GSK_TCMDC: Inhibition of Plasmodium falciparum Dd2 in whole red blood cells, using parasite LDH activity as an index of growth. Test compounds present at 2uM.
In another assay the test system is HepG2. As to the kind of experiment: GSK_TCMDC: Percent inhibition of human HepG2 cell line. Test compounds present at 10uM.

One may read the Inhibition as the relative decrease from the control value, in per cent. Lower therefore signals a response near the control. Turning to `O=C(Nc1ccc(-c2nc3ccccc3[nH]2)cc1)c1ccc(Cl)s1`, the Inhibition in the assay with Plasmodium falciparum [1] is 99%; in the assay with Plasmodium falciparum [2], 34%; in the assay with HepG2, 16%.
The like results for `CN1CCC(C(=O)Nc2cccc(-c3ccc(-c4nc5cc(C(F)(F)F)ccc5[nH]4)cc3)c2)CC1` were, in that order, 100%, 99% and 38%.
Consider `CC(C)Nc1nc(NC2CCCCC2)nc(N2CCCCCCC2)n1`, for which the Inhibition in the assay on Plasmodium falciparum [1] came out at 86%; in the assay with Plasmodium falciparum [2] it was 96%; in the assay with HepG2 it was 13%.
The matching figures for `COc1ccc2ncc(F)c(CCN3CC[C@@H](CNCc4ccc5c(c4C)OCCO5)C3)c2n1.Cl`: 94%, 11% and 17%.
The like results for `CC(C)(CNCc1ccc(F)c(F)c1)c1nc(-c2ccc(Cl)c(O)c2)c(-c2ccncc2)[nH]1.Cl` were, in that order, 100%, 89% and 74%.
The like results for `COc1ccc(S(=O)(=O)Nc2cc(C)cc(Br)c2OC)cc1N1CCN(C(=O)C(Cl)(Cl)Cl)CC1.Cl` were, in that order, 91%, 66% and 9%.
Turning to `COc1ccc2[nH]ccc(=NN=Cc3ccccc3Cl)c2c1`, the Inhibition in the assay on Plasmodium falciparum [1] was 100%; in the assay on Plasmodium falciparum [2], 99%; in the assay on HepG2 it was 29%.
The like results for `Cc1ccc2c(Cl)c(C(=O)N3CC(C)OC(C)C3)sc2c1` (configuration not stated) were, in that order, 100%, 98% and 4%.
For the compound `Cc1cc(NC(=O)c2cccs2)ccc1OC1CCN(Cc2ccc(C#N)cc2)CC1.O=C(O)C(F)(F)F`, the Inhibition in the assay on Plasmodium falciparum [1] is on record as 94%; in the assay on Plasmodium falciparum [2], 92%; in the assay on HepG2 it was 34%.
The matching figures for `CCCCNCC(O)COc1ccccc1-c1ccc(N/N=C/c2cccc3ccccc23)nn1` (configuration not stated): 99%, 8% and 38%.
The like results for `Cc1[nH]c(/C=C2\C(=O)Nc3ccc(S(=O)(=O)Cc4c(Cl)cccc4Cl)cc32)c(C)c1C(=O)N1CCC[C@@H]1CN1CCCC1` [PHA-665752] were, in that order, 85%, 92% and 33%.
As for `COc1cc2nccc(Nc3cc(C)cc(O)c3)c2cc1OC.Cl`, the Inhibition with Plasmodium falciparum [1] was 97%; in the assay on Plasmodium falciparum [2] it was 0%; with HepG2 it was 0%.
As to `COc1cccc2c(NN=Cc3cccc(Cl)c3)ccnc12`, the Inhibition with Plasmodium falciparum [1] is on record as 100%; in the assay with Plasmodium falciparum [2], 77%; with HepG2, 19%.
The like results for `CCN1CCN(CCCNc2c3ccc(Cl)cc3nc3ccc(OC)cc23)CC1.Cl` were, in that order, 97%, 100% and 34%.
The like results for `CCN(CC)CCN(Cc1ccc(-c2ccc(C(F)(F)F)cc2)cc1)C(=O)Cn1cc(Cc2cnn(C)c2)c(=O)n2nc(-c3ccccc3)cc12.O=C(O)C(O)C(O)C(=O)O` were, in that order, 100%, 74% and 18%.
The like results for `OC(CNCc1ccccc1OCc1ccccc1)c1cccc(C(F)(F)F)c1` (configuration not stated) were, in that order, 99%, 99% and 12%.
With `CC(O)C1CCCCN1C(=O)c1ccc(-c2cccc(-c3nc4cc(F)ccc4[nH]3)c2)cc1` (configuration not stated), the Inhibition with Plasmodium falciparum [1] came out at 100%; with Plasmodium falciparum [2], 97%; with HepG2, 30%.
Consider `O=C(N/C=N/c1cc([N+](=O)[O-])c(-c2ccncc2)n1-c1ccccc1)c1cccc(O)c1`, for which the Inhibition in the assay with Plasmodium falciparum [1] is on record as 100%; with Plasmodium falciparum [2], 56%; in the assay with HepG2, 2%.
The like results for `CNCCNCc1ccc(-c2ccc(-c3nc4cc(C(F)(F)F)ccc4[nH]3)s2)cc1.O=C(O)C(F)(F)F` were, in that order, 99%, 100% and 30%.
The matching figures for `CC1(C)NC(N)=NC(=N)N1OCc1cccc(Cl)c1Cl.Cl`: 92%, 75% and 68%.
For `Nc1nc(N)c2c(CCc3ccc(Cl)c(Cl)c3)cccc2n1`, the results for the Inhibition in the assay on Plasmodium falciparum [1], with Plasmodium falciparum [2] and in the assay with HepG2 were 100%, 83% and 51%, respectively.
The like results for `N=c1c2nc(-c3c(F)cccc3Cl)[nH]c(=O)c2[nH]c(=O)n1-c1ccccc1` were, in that order, 95%, 0% and 52%.
The matching figures for `CCCCCn1c(Sc2ccc(C#N)c([N+](=O)[O-])c2)nnc1-c1cccc(Cl)c1`: 95%, 75% and 4%.
The matching figures for `Cc1ccc(N2C(N)=NC(N)=NC2(C)C)cc1Cl.Cl`: 90%, 77% and 66%.
Turning to `Cc1cccc2c3c([nH]c12)C1(CCN(CCc2ccccc2)CC1)NC(C(=O)NCc1ccccc1)C3` (configuration not stated), the Inhibition in the assay with Plasmodium falciparum [1] amounted to 86%; with Plasmodium falciparum [2] it was 52%; with HepG2, 10%.
Regarding `CCCC(CNCc1ccccc1)CNc1cc(=O)c2ccccc2[nH]1` (configuration not stated), the results for the Inhibition with Plasmodium falciparum [1], in the assay on Plasmodium falciparum [2] and in the assay on HepG2 were 86%, 21% and 2%, respectively.
The like results for `O=C1COC2(CN1CC1CCN(Cc3ccc(O)c(Cl)c3)C1)c1ccccc1-c1ccccc12.O=CO` (configuration not stated) were, in that order, 93%, 50% and 6%.
In the case of `Cc1cccc2nc(-c3cccc(-c4cccc(NC(=O)NCc5cccc(F)c5)c4)c3)[nH]c12`, the Inhibition was 98% in the assay with Plasmodium falciparum [1], 32% in the assay with Plasmodium falciparum [2] and 11% in the assay with HepG2.
The like results for `CN(C)c1ccc2c(c1)Sc1cc(N(C)C)ccc1N2C(=O)c1cccc(C(=O)O)c1` were, in that order, 99%, 73% and 8%.
